# USP2a block: blocks human ubiquitin-specific protease USP2a. USP2 core, Ub-CHOP2 coupled fluorogenic reporter, 485/531. Potency, µM (series often up to 38.3 µM), for inactives: top-dose activity change, negative = inhibition, most hits filed as inhibitors. AID 463254. actives 0.01% (n = 330,000);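 note: potency is the fitted concentration of half-maximal effect; plate controls were DMSO wells for no effect and full inhibition by NEM control for full effect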
#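 USP2 core (10nM final) preincubated 30min RT with compound in 20mM Tris-HCl pH 8.0, 2mM CaCl2, 2mM beta-mercaptoethanol, 0.05% CHAPS; 25nM Ub-CHOP2 plus 25nM reporter substrate added, fluorescence (Ex485/Em531) read after 60min.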
# GALK inhibitor: blocks human galactokinase activity; P51570; Purified GALK, Kinase-Glo residual ATP luminescence; Potency, µM (highest dose often 57.5 µM), for inactives: top-dose activity change, negative = inhibition, hits mostly inhibitors; actives 0.007% (n = 270,000); AID 1868; note: potency is the fitted concentration of half-maximal effect; % is set by controls: 0 for no effect and ±100 for the full control effect
#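 Quantitative HTS: GALK 5 nM, ATP 35 uM, galactose 100 uM, 1 h room temperature, then luciferase-based ATP detection.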
# D1 ag: human D1 receptor agonism; P21728; HEK293 T-REx D1 cells, calcium flux, agonist mode; activation, % at 2 µM; actives 1% (n = 360,000); AID 504660; in the data active = activation above about 30%; note: 0% is about no effect
# Target sequence (P21728 whole entry, looked up): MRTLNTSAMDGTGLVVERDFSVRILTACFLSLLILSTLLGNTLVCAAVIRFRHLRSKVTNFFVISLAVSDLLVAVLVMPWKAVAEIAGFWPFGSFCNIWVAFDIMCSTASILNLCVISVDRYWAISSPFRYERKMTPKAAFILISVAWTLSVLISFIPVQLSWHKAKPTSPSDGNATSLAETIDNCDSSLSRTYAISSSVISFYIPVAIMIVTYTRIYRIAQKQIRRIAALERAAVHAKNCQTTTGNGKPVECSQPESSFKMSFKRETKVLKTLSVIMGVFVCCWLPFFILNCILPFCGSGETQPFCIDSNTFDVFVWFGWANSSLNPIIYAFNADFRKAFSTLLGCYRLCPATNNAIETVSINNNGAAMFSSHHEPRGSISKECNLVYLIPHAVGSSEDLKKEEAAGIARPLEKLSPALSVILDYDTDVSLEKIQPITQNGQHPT
#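 Inducible HEK293 T-REx D1 cells, force-coupled to calcium signalling, were plated at 4000 cells/well with tetracycline and held overnight at 30 C. After no-wash calcium dye loading, compound-evoked calcium rise over 180 s flagged agonists.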
# D1 PAM: enhances dopamine response at the human D1 receptor; actives 0.036% (n = 360,000); HEK293 TREx D1 cells, calcium flux, dopamine EC20 potentiation; AID 504651; potentiation, % at 10 µM; P21728; in the data active = potentiation above about 30%; note: 0% is about no effect
# Eya2 inh: blocks the phosphatase activity of human Eya2; recombinant Eya2, OMFP fluorescence dephosphorylation (OMFP is methylfluorescein phosphate); Potency, µM (top dose mostly 76.9 µM), for the others: at the top dose activity, negative = inhibition, usual class: inhibitors; O00167; actives 0.006% (n = 330,000); note: potency is the fitted concentration of half-maximal effect; % is set by controls: 0 for no effect and ±100 for the full control effect
#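 Eya2 protein (added as 0.2 uM solution) was preincubated with compound for 10 min at ambient temperature in 50 mM HEPES pH 7.5, 50 mM NaCl, 5 uM MgCl2, 0.05% BSA, 1 mM DTT. OMFP (added at 50 uM) then reacted 10 min; fluorescence read at 485/525 nm.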
# D1 antagonist: human D1 dopamine receptor antagonism; HEK293 TREx D1 cells, calcium flux, dopamine EC80; active compounds read low; activity change, negative = inhibition, % at 10 µM; actives 3.2% (n = 360,000); AID 504652; in the data active = activity change below about -30%; note: % is set by controls: 0 for no effect and ±100 for the full control effect
#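 Antagonism measured as reduced calcium response to an EC80 dopamine addition following 180 s compound pre-read; cells were inducible HEK293 Trex D1 plated overnight at 30 C, read kinetically at 1 cycle/sec.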
# Starred values were filed as active, the others as inactive; ? = inconclusive; · = no result given. Compounds with a hit are over-represented: about 3.9% of the library has one in this group of screens. Unless noted, calls come from the whole dose curve; as a rule, active = well fitted inhibition curve with a large enough effect; inconclusive = small, poorly fitted or top-dose-only effect, or effect the other way; inactive = flat fitted curve, though single readings scatter.
SMILES,USP2a block,GALK inhibitor,D1 ag,D1 PAM,Eya2 inh,D1 antagonist
COc1cc(NC(=O)C2CC(c3c(F)cccc3Cl)=NO2)cc(OC)c1OC (stereo not drawn),1%,2%,20,-7,1%,-39*
O=C(/C=C/c1ccc(Cl)cc1Cl)N1CCN(c2ccccc2[N+](=O)[O-])CC1,-2%,1%,6,4,-4%,-8
CSC1=NSC2=NC(=O)/C(=C\c3ccc(OC(=O)c4ccco4)cc3)C(=N)N12,4%,-26%,4,-6,0%,-10
O=C1c2ccccc2-c2cccc(NS(=O)(=O)c3ccc(C(F)(F)F)cc3)c21,1%,-3%,55*,0,-14%,3
Cc1ccc([N+](=O)[O-])cc1NC(=O)Nc1cccc(F)c1,3%,-3%,25,-6,13%,-51*
Cc1ccc(-n2ncc3c(NCCCc4ccccc4)ncnc32)cc1C,·,·,3,-2,·,-17
Cc1ccc(NC(=O)CSc2nc3nc(C)c(Br)cc3[nH]2)cc1F,1%,0%,3,-3,10%,-31*
CCN(CC)CC#CCC(O)(c1ccccc1)c1ccc(Br)cc1 (stereo not drawn),0%,3%,32*,-4,-7%,-40*
Cc1nnc(N2CCC(C(=O)NCc3ccc(F)cc3)CC2)c2nn(-c3ccc(Cl)cc3)c(C)c12,·,·,3,0,·,17
CC(C)N(Cc1nc(-c2ccc(Cl)cc2)no1)C(=O)c1cccs1,1%,-1%,7,-9,-10%,-12
CCC(C)S(=O)(=O)c1oc(-c2ccc(F)cc2)nc1S(=O)(=O)c1ccc(F)cc1 (stereo not drawn),·,·,0,0,·,1
COCCNc1nc2c(c(=O)n(C)c(=O)n2C)n1Cc1cccc(C)c1,6%,10%,0,-9,12%,-50*
Cc1ccc(/C=c2\sc3nc(-c4ccccc4Br)nn3c2=O)o1,4%,-1%,2,1,-2%,-8
Cc1ccc2oc(=O)c3cc(C(=O)N(Cc4ccccc4)C(C)C)sc3c2c1,·,·,0,-3,·,-3
CCOc1cc(CNC(=O)Cn2c(=O)c3cccn3c3ccc(F)cc32)cc(OCC)c1OCC,·,·,11,-2,·,-20
N#Cc1ccc(NC(=O)Nc2ccc(Cl)cc2)cc1,0%,1%,31*,-11,5%,-41*
Cc1cc(C)cc(OCC(=O)N2N=C(c3cccnc3)CC2(O)C(F)(F)F)c1 (stereo not drawn),-2%,·,6,-1,2%,0
CCOC(=O)Cn1nc(C)n(-c2ccc(Br)cc2)c1=O,0%,1%,2,14,5%,-48*
CCn1c2ccccc2c2cc(NC(=O)c3ccc(=O)oc3)ccc21,12%,1%,16,0,4%,2
CCOC(=O)CCc1c(C)c2cc3c(c(C)c2oc1=O)OCN(CCc1ccccc1OC)C3,·,·,9,0,·,-7
CCCCNc1nc2c(S(=O)(=O)c3ccc(Cl)cc3)nnn2c2ccsc12,·,·,0,-8,·,-51*
CC(C)Cn1c(=O)c2ccccc2n2c(CCC(=O)N3CCN(c4ccccc4)CC3)nnc12,·,·,3,-2,·,20
CCc1ccc(N2CCn3c2nc2c3c(=O)n(Cc3ccc(F)cc3)c(=O)n2C)cc1,·,·,11,-6,·,-46*
COc1ccc(CCC(=O)N2CCN(S(=O)(=O)c3cccc(Cl)c3)CC2)cc1,1%,·,-1,-4,15%,-39*
COc1cccc(NC(=O)c2sc3nc(C)c(C(=O)Nc4ccc(C)cc4C)c(-c4cccs4)c3c2N)c1,·,·,20,-4,·,-1
COc1cccc(CNC(=O)c2sc3nc[nH]c(=O)c3c2C)c1,·,·,0,-1,·,6
CC(=O)N1CC(C)Sc2ccc(S(=O)(=O)NCCc3ccc(C)cc3)cc21 (stereo not drawn),-4%,-2%,31*,-3,1%,-2

# Screens as filed in PubChem.
